According to the supplement of paper PMC10849652:
The full data set covers some 7,900 targets. This sample favours those with a hit. About 0.6% of all pairs of compound and target were hits.

compound: Cc1cccc(CC(=O)N2CCc3c2ccc(-c2cn(C)c4ncnc(N)c24)c3F)n1; assay: log2 fold change, soluble protein after heating vs DMSO (PISA); higher = thermal stabilisation; K562 cells, 10 uM, 30 min; active = over 0.2 and 3.5 SD of the protein, either way, in both replicates (recomputed)
Procedure, shortened: (§1)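 K562 cells at 2×10^6 cells/mL were treated for 30 min with 10 μM compound, and aliquots were heated for 3 min over 48°C-58°C before pooling. Extraction used PBS with 0.5% NP-40 at 4°C, and soluble protein was the supernatant after 21,000xg for 90 min, measured by TMTpro 16plex LC-MS/MS with channel sums equalised. Thermal stability values, relative to control samples and from duplicates, are log2 fold changes.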

Chain of UniProt P11233 (P11233 whole entry, looked up): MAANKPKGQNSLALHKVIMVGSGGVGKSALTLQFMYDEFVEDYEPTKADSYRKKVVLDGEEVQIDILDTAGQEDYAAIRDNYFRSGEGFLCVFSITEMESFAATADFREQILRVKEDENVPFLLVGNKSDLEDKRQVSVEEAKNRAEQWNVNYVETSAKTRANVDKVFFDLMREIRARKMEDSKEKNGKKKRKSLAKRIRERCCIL
Chain of UniProt Q9H4A4 (Q9H4A4 whole entry, looked up): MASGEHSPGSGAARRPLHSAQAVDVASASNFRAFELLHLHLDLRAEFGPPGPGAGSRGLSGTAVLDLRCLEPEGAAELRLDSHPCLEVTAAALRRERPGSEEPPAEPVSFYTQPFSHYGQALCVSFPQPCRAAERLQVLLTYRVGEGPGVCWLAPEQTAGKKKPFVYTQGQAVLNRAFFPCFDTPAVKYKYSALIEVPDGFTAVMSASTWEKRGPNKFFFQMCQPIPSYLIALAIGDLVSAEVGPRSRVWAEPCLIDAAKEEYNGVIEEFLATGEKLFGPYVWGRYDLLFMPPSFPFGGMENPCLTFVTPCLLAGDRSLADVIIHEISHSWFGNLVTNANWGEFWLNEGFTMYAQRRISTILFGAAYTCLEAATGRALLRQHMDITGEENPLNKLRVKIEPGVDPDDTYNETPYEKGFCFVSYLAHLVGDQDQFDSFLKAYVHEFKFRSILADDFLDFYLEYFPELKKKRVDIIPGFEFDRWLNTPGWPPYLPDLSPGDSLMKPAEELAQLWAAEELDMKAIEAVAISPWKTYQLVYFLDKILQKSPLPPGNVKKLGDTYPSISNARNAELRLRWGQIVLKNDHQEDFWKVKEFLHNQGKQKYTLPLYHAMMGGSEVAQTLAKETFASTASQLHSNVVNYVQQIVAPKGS
Chain of UniProt Q04864 (Q04864 whole entry, looked up): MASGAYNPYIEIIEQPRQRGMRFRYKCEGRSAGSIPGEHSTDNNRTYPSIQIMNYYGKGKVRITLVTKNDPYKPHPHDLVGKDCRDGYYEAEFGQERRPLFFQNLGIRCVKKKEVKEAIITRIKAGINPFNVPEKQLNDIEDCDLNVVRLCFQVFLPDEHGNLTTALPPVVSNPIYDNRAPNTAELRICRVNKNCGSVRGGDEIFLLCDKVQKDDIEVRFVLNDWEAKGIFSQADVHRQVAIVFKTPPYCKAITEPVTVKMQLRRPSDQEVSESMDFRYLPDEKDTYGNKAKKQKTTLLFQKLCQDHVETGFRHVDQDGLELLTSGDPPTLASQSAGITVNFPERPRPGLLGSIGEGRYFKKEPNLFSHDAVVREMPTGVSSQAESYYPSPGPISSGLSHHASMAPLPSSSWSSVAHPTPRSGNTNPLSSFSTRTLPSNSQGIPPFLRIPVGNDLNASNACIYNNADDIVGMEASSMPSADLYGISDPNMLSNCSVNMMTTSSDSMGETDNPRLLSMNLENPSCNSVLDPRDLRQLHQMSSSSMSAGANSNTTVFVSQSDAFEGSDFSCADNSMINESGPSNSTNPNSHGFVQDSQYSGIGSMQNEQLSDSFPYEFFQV
Chain of UniProt Q96T51 (Q96T51 whole entry, looked up): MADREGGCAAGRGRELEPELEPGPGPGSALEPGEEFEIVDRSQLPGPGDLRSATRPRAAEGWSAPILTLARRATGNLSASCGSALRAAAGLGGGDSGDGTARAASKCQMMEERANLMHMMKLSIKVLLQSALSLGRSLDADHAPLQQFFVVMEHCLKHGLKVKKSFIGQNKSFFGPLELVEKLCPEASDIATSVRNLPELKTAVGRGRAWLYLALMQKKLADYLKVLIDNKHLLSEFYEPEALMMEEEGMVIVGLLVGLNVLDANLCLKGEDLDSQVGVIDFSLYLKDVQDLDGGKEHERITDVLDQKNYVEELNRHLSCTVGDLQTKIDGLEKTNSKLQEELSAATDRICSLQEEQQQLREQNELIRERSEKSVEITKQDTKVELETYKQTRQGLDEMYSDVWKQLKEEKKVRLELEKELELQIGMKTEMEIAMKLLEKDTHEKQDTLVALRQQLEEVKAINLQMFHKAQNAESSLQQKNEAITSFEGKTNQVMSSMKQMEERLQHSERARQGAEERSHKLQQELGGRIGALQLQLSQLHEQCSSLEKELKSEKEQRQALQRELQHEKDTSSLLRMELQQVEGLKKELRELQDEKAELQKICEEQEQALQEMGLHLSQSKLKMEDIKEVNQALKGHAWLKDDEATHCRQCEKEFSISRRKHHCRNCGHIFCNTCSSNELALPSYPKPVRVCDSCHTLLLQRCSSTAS
Chain of UniProt Q9NX18 (Q9NX18 whole entry, looked up): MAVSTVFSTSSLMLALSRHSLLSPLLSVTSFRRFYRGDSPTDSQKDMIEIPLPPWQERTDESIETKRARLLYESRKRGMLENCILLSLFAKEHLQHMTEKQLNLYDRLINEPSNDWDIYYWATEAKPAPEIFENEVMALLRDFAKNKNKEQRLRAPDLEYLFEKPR
Chain of UniProt Q14493 (Q14493 whole entry, looked up): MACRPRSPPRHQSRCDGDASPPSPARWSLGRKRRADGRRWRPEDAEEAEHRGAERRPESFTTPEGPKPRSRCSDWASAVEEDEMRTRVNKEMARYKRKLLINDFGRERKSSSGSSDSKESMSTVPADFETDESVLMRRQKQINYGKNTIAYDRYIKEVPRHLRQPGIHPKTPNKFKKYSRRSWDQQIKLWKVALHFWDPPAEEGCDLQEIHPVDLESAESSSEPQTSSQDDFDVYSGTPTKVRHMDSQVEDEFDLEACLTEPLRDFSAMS
Chain of UniProt Q8IZV5 (Q8IZV5 whole entry, looked up): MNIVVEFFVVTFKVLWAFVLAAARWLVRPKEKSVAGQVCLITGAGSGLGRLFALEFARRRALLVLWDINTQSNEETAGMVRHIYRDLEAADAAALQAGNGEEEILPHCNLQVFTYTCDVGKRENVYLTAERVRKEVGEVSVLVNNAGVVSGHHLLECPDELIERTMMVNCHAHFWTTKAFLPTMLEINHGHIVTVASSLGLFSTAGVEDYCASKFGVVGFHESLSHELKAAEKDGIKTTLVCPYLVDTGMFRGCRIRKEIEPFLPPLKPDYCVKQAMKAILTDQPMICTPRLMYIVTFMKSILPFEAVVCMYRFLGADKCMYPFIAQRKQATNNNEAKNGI
Chain of UniProt Q14151 (Q14151 whole entry, looked up): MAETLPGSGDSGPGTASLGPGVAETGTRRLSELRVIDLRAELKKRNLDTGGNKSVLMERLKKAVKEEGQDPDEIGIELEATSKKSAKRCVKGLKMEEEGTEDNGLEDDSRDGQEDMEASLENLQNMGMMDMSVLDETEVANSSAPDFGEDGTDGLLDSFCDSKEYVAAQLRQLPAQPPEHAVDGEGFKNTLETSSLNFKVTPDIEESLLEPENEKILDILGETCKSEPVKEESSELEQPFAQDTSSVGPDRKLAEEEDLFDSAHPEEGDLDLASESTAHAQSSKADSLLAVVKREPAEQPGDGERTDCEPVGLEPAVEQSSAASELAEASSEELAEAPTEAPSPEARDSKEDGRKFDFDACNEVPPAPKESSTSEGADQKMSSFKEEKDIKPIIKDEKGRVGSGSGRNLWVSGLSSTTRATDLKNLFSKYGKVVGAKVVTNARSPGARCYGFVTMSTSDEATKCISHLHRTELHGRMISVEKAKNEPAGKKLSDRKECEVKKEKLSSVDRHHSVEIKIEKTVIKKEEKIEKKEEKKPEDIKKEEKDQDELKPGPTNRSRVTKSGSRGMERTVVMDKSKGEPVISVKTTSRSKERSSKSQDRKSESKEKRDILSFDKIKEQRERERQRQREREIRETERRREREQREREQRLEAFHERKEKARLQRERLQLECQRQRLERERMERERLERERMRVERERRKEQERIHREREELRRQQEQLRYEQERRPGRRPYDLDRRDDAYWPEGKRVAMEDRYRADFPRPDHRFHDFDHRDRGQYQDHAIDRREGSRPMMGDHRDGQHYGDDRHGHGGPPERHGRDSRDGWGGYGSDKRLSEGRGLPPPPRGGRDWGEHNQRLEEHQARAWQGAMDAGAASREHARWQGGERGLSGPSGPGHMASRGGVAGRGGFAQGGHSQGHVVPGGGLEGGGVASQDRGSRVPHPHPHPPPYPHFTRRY
Chain of UniProt Q9NTZ6 (Q9NTZ6 whole entry, looked up): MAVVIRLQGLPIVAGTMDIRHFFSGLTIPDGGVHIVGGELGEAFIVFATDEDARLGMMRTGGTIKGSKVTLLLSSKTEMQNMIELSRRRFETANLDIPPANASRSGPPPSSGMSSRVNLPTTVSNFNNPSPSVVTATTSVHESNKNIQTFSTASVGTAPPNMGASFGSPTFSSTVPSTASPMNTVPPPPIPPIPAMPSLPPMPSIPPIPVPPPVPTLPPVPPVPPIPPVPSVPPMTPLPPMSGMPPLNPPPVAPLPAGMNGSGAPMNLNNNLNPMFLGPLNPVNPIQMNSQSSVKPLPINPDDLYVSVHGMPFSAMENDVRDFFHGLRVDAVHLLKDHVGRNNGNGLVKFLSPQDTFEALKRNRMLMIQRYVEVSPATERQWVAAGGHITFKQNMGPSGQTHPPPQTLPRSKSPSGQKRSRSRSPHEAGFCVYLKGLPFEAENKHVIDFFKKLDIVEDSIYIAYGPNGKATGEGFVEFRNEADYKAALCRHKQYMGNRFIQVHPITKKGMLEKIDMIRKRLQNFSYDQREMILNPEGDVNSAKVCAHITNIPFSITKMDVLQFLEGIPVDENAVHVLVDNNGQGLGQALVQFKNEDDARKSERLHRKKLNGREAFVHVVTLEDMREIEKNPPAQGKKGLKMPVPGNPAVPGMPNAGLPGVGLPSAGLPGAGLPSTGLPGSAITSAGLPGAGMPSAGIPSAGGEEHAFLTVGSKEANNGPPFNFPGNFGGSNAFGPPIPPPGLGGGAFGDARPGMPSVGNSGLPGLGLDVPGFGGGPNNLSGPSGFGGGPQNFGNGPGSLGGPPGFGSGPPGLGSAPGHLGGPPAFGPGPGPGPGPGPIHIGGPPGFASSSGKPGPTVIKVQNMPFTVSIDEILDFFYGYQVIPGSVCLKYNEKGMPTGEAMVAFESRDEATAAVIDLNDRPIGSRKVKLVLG
Chain of UniProt O95059 (O95059 whole entry, looked up): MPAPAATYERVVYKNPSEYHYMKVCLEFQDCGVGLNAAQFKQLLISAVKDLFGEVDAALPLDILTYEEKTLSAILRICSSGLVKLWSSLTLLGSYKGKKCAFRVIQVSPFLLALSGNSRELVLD

Target	log2 fold change
SLBP (UniProt Q14493)	-0.017 (inactive)
RDH10 (UniProt Q8IZV5)	0.15 (inactive)
SAFB2 (UniProt Q14151)	-0.018 (inactive)
SEC23A (UniProt Q15436)	0.024 (inactive)
SCG3 (UniProt Q8WXD2)	-0.027 (inactive)
RUFY1 (UniProt Q96T51)	0.077 (inactive)
SLC19A1 (UniProt P41440)	0.039 (inactive)
SFXN5 (UniProt Q8TD22)	0.017 (inactive)
RAC3 (UniProt P60763)	-0.221 (inactive)
RPRD1B (UniProt Q9NQG5)	0.04 (inactive)
SDHC (UniProt Q99643)	-0.127 (inactive)
RRAGC (UniProt Q9HB90)	-0.054 (inactive)
RPS19 (UniProt P39019)	-0.026 (inactive)
RHEB (UniProt Q15382)	0.004 (inactive)
RBM17 (UniProt Q96I25)	0.042 (inactive)
SIRT2 (UniProt Q8IXJ6)	-0.003 (inactive)
RBM12 (UniProt Q9NTZ6)	0.046 (inactive)

Target	log2 fold change
SASH1 (UniProt O94885)	-0.006 (inactive)
RPS20 isoform 2 (UniProt P60866)	-0.005 (inactive)
RPP14 (UniProt O95059)	0 (inactive)
RBM25 (UniProt P49756)	-0.066 (inactive)
RCOR1 (UniProt Q9UKL0)	0.021 (inactive)
RPS12 (UniProt P25398)	0.006 (inactive)
RAB9A (UniProt P51151)	-0.021 (inactive)
REL (UniProt Q04864)	0.03 (inactive)
RAB5C isoform 2 (UniProt P51148)	-0.021 (inactive)
RPS27A (UniProt P62979)	0.023 (inactive)
SKP1 (UniProt P63208)	0.289 (active)
RRP9 (UniProt O43818)	-0.103 (inactive)
RALA (UniProt P11233)	0.178 (inactive)
SDHAF2 (UniProt Q9NX18)	0.166 (inactive)
RBM39 (UniProt Q14498)	0.082 (inactive)
RNPEP (UniProt Q9H4A4)	0.035 (inactive)

compound: Cc1cn(-c2cc(NC(=O)c3ccc(C)c(Nc4nccc(-c5cccnc5)n4)c3)cc(C(F)(F)F)c2)cn1 [nilotinib]; assay: as above
Procedure, shortened: as §1

Target	log2 fold change
SLBP (UniProt Q14493)	-0.05 (inactive)
RDH10 (UniProt Q8IZV5)	0.051 (inactive)
SAFB2 (UniProt Q14151)	-0.016 (inactive)
SEC23A (UniProt Q15436)	-0.012 (inactive)
SCG3 (UniProt Q8WXD2)	0.172 (inactive)
RUFY1 (UniProt Q96T51)	-0.066 (inactive)
SLC19A1 (UniProt P41440)	0.01 (inactive)
SFXN5 (UniProt Q8TD22)	-0.052 (inactive)
RAC3 (UniProt P60763)	0.03 (inactive)
RPRD1B (UniProt Q9NQG5)	-0.036 (inactive)
SDHC (UniProt Q99643)	0.007 (inactive)
RRAGC (UniProt Q9HB90)	-0.005 (inactive)
RPS19 (UniProt P39019)	0.046 (inactive)
RHEB (UniProt Q15382)	-0.027 (inactive)
RBM17 (UniProt Q96I25)	-0.095 (inactive)
SIRT2 (UniProt Q8IXJ6)	0.061 (inactive)
RBM12 (UniProt Q9NTZ6)	-0.108 (inactive)

Target	log2 fold change
SASH1 (UniProt O94885)	-0.079 (inactive)
RPS20 isoform 2 (UniProt P60866)	-0.006 (inactive)
RPP14 (UniProt O95059)	-0.014 (inactive)
RBM25 (UniProt P49756)	-0.012 (inactive)
RCOR1 (UniProt Q9UKL0)	-0.034 (inactive)
RPS12 (UniProt P25398)	0.002 (inactive)
RAB9A (UniProt P51151)	-0.01 (inactive)
REL (UniProt Q04864)	-0.094 (inactive)
RAB5C isoform 2 (UniProt P51148)	0.019 (inactive)
RPS27A (UniProt P62979)	0.056 (inactive)
SKP1 (UniProt P63208)	0.024 (inactive)
RRP9 (UniProt O43818)	0.046 (inactive)
RALA (UniProt P11233)	0.064 (inactive)
SDHAF2 (UniProt Q9NX18)	-0.02 (inactive)
RBM39 (UniProt Q14498)	-0.027 (inactive)
RNPEP (UniProt Q9H4A4)	-0.004 (inactive)

compound: Cc1nc(Nc2n[nH]c3c2CN(C(=O)N[C@H](CN(C)C)c2ccccc2)C3(C)C)c2sccc2n1; assay: as above
Procedure, shortened: as §1

Target	log2 fold change
SLBP (UniProt Q14493)	-0.093 (inactive)
RDH10 (UniProt Q8IZV5)	-0.032 (inactive)
SAFB2 (UniProt Q14151)	0.117 (inactive)
SEC23A (UniProt Q15436)	0.014 (inactive)
SCG3 (UniProt Q8WXD2)	-0.098 (inactive)
RUFY1 (UniProt Q96T51)	-0.086 (inactive)
SLC19A1 (UniProt P41440)	0.012 (inactive)
SFXN5 (UniProt Q8TD22)	0.049 (inactive)
RAC3 (UniProt P60763)	0.036 (inactive)
RPRD1B (UniProt Q9NQG5)	-0.072 (inactive)
SDHC (UniProt Q99643)	0.068 (inactive)
RRAGC (UniProt Q9HB90)	0.022 (inactive)
RPS19 (UniProt P39019)	0.181 (inactive)
RHEB (UniProt Q15382)	0.001 (inactive)
RBM17 (UniProt Q96I25)	-0.249 (inactive)
SIRT2 (UniProt Q8IXJ6)	-0.006 (inactive)
RBM12 (UniProt Q9NTZ6)	-0.227 (inactive)

Target	log2 fold change
SASH1 (UniProt O94885)	-0.071 (inactive)
RPS20 isoform 2 (UniProt P60866)	0.223 (inactive)
RPP14 (UniProt O95059)	0.019 (inactive)
RBM25 (UniProt P49756)	-0.03 (inactive)
RCOR1 (UniProt Q9UKL0)	-0.107 (inactive)
RPS12 (UniProt P25398)	0.126 (inactive)
RAB9A (UniProt P51151)	0.012 (inactive)
REL (UniProt Q04864)	-0.438 (active)
RAB5C isoform 2 (UniProt P51148)	-0.019 (inactive)
RPS27A (UniProt P62979)	0.2 (inactive)
SKP1 (UniProt P63208)	-0.011 (inactive)
RRP9 (UniProt O43818)	-0.042 (inactive)
RALA (UniProt P11233)	-0.012 (inactive)
SDHAF2 (UniProt Q9NX18)	0.022 (inactive)
RBM39 (UniProt Q14498)	-1.03 (active)
RNPEP (UniProt Q9H4A4)	-0.041 (inactive)
